According to PubChem BioAssay AID1159580 (chemical genetic matrix, 2015):
“And” between values parts separate entries of the source, which are not always exact repeats. Equal entries are not always repeated. About 2,000 (36%) of roughly 5,500 compounds were called active. Roughly 18% stayed inconclusive and do not appear here. No stated cut-off is given here; in the data, active means normalized growth mostly below about 0.91 (no sharp cut-off); inconclusive means no clear call, values can overlap the other calls; inactive means mostly above about 0.92. Some of the results follow.

Assay: chemical genetic growth profiling, strain panel (AID 1159580);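 further: tested at 20 µM; growth read once vehicle control cultures reached saturation at 30 °C; 1 = growth at the plate median or of vehicle wells; lower values mean less growth of the strain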
Settings: S. cerevisiae deletion strains, growth OD

Measured: normalized growth

CC1(C)C2CC(=O)[C@]3(C)C(CC[C@@]4(C)[C@H](c5ccoc5)OC(=O)C5OC543)[C@@]2(C)[C@@H](O)C[C@H]1O (stereo not given in full)
inactive: locus YAL021C, strain ccr4, hits give low values 0.987 | locus YAL026C, strain drs2, hits give low values 1.01 | locus YAL030W, strain snc1, hits give low values 1 | locus YBL061C, strain skt5, hits give low values 1.01 | locus YBR009C, strain hhf1, hits give low values 1.02 | locus YBR021W, strain FUR4, hits give low values 1 | locus YBR023C, strain chs3, hits give low values 1.01 | locus YBR171W, strain sec66, hits give low values 1.03 | locus YBR229C, strain ROT2, hits give low values 1.01 | locus YBR231C, strain swc5, hits give low values 1.01 | locus YBR279W, strain paf1, hits give low values 1 | locus YCL011C, strain gbp2, hits give low values 1.01 | locus YCL016C, strain dcc1, hits give low values 1.01 | locus YCL029C, strain bik1, hits give low values 1.02 | locus YCL069W, strain vba3, hits give low values 1.02 | locus YCR088W, strain abp1, hits give low values 1.01 | locus YDL005C, strain med2, hits give low values 1 | locus YDL035C, strain GPR1, hits give low values 1.08 | locus YDL040C, strain nat1, hits give low values 1 | locus YDL074C, strain BRE1, hits give low values 1.09 | locus YDL101C, strain DUN1, hits give low values 1.02 | locus YDL134C, strain PPH21, hits give low values 1.04 | locus YDL185W, strain tfp1, hits give low values 0.996 | locus YDL192W, strain arf1, hits give low values 1.01 | locus YDR001C, strain nth1, hits give low values 1 | locus YDR069C, strain doa4, hits give low values 0.995 | locus YDR101C, strain arx1, hits give low values 0.98 | locus YDR137W, strain rgp1, hits give low values 1.02 | locus YDR159W, strain sac3, hits give low values 1.03 | locus YDR162C, strain NBP2, hits give low values 1.05 | locus YDR195W, strain ref2 0.968 | locus YDR297W, strain sur2, hits give low values 1.01 | locus YDR318W, strain mcm21, hits give low values 1 | locus YDR334W, strain swr1, hits give low values 1 | locus YDR335W, strain msn5, hits give low values 1.01 | locus YDR388W, hits give low values 0.976 | locus YDR392W, strain spt3, hits give low values 1.01 | locus YDR502C, strain sam2, hits give low values 1.01 | locus YEL003W, strain gim4, hits give low values 1.01 | locus YEL037C, strain rad23, hits give low values 1 | locus YEL061C, strain CIN8 (second series), hits give low values 0.994 | locus YER015W, strain faa2, hits give low values 0.997 | locus YER016W, strain bim1, hits give low values 1.01 | locus YER110C, hits give low values 0.988 | locus YER111C, strain swi4, hits give low values 1.01 | locus YER155C, strain BEM2 (second series), hits give low values 1.02 | locus YER155C, strain BEM2, hits give low values 1 | locus YER167W, strain BCK2, hits give low values 1.01 | locus YFR010W, strain ubp6, hits give low values 0.994 | locus YGL078C, strain dbp3, hits give low values 0.987 | locus YGL086W, strain mad1, hits give low values 1 | locus YGL167C, strain pmr1, hits give low values 1 | locus YGL173C, strain kem1, hits give low values 1.01 | locus YGL227W, strain vid30, hits give low values 1.03 | locus YGL240W, strain doc1, hits give low values 1.01 | locus YGL248W, strain PDE1, hits give low values 1.06 | locus YGL253W, strain hxk2, hits give low values 1 | locus YGR078C, strain PAC10, hits give low values 1.05 | locus YGR135W, strain pre9, hits give low values 1 | locus YGR252W, strain gcn5, hits give low values 0.913 | locus YHR013C, strain ard1, hits give low values 1.02 | locus YHR027C, strain rpn1, hits give low values 0.985 | locus YHR030C, strain SLT2, hits give low values 1.02 and 1.04 | locus YHR079C, strain IRE1 (second series), hits give low values 0.985 | locus YHR079C, strain IRE1, hits give low values 1.03 | locus YHR094C, strain hxt1, hits give low values 0.982 | locus YHR129C, strain ARP1, hits give low values 1.03 | locus YHR142W, strain chs7, hits give low values 0.989 | locus YHR200W, strain rpn10, hits give low values 0.996 | locus YIL066C, strain RNR3, hits give low values 1.02 | locus YIL073C, strain SPO22, hits give low values 1.12 | locus YIL125W, strain kgd1, hits give low values 0.992 | locus YIR030C, strain dcg1, hits give low values 0.985 | locus YJL092W, strain hpr5, hits give low values 1 | locus YJL095W, strain BCK1 (second series), hits give low values 1.02 | locus YJL095W, strain BCK1, hits give low values 1.07 and 1.01 | locus YJL115W, strain asf1, hits give low values 0.999 | locus YJL129C, strain trk1, hits give low values 1.02 | locus YJL134W, strain LCB3, hits give low values 1.01 | locus YJL154C, strain vps35, hits give low values 0.999 | locus YJL164C, strain tpk1, hits give low values 1.01 | locus YJL166W, strain qcr8, hits give low values 1.01 | locus YJL168C, strain set2, hits give low values 1 | locus YJL187C, strain SWE1 (second series), hits give low values 1.03 | locus YJL187C, strain SWE1, hits give low values 1.01 | locus YJR066W, strain TOR1, hits give low values 0.964 | locus YKL009W, strain mrt4, hits give low values 0.998 | locus YKL068W, hits give low values 0.984 | locus YKL085W, strain MDH1 (second series), hits give low values 0.989 | locus YKL085W, strain MDH1, hits give low values 0.989 | locus YKL160W, strain elf1, hits give low values 1.02 | locus YKL190W, strain CNB1, hits give low values 1.01 | locus YKR001C, strain vps1, hits give low values 0.997 | locus YKR026C, strain gcn3, hits give low values 1.01 | locus YKR091W, strain srl3, hits give low values 1.01 | locus YLL001W, strain dnm1, hits give low values 0.999 | locus YLL026W, hits give low values 1 | locus YLL041C, strain sdh2, hits give low values 0.997 | locus YLR027C, strain aat2, hits give low values 1.01 | locus YLR039C, strain RIC1, hits give low values 1.17 | locus YLR058C, strain SHM2, hits give low values 1.03 | locus YLR102C, strain apc9, hits give low values 0.989 | locus YLR113W, strain HOG1, hits give low values 0.988 | locus YLR221C, strain rsa3, hits give low values 1.01 | locus YLR258W, strain gsy2, hits give low values 1.01 | locus YLR262C, strain YPT6 (second series), hits give low values 1.01 | locus YLR268W, strain sec22, hits give low values 1.02 | locus YLR320W, strain mms22, hits give low values 1 | locus YLR342W, strain FKS1 (second series), hits give low values 1.04 | locus YLR342W, strain FKS1, hits give low values 1.02 | locus YLR357W, strain rsc2, hits give low values 1.01 | locus YLR370C, strain arc18, hits give low values 0.996 | locus YLR371W, strain rom2, hits give low values 0.992 | locus YLR384C, strain iki3, hits give low values 0.99 | locus YLR418C, strain cdc73, hits give low values 0.974 | locus YML016C, strain PPZ1, hits give low values 1.01 | locus YML032C, strain rad52, hits give low values 0.986 | locus YML120C, strain ndi1, hits give low values 1.01 | locus YML124C, strain tub3, hits give low values 0.992 | locus YMR058W, strain fet3, hits give low values 1 | locus YMR078C, strain ctf18, hits give low values 0.988 | locus YMR125W, strain sto1, hits give low values 1.01 | locus YMR129W, hits give low values 1 | locus YMR205C, strain PFK2, hits give low values 1.03 | locus YMR223W, strain ubp8, hits give low values 0.985 | locus YMR231W, strain pep5, hits give low values 1.01 | locus YMR263W, strain SAP30, hits give low values 1.01 | locus YMR307W, strain GAS1, hits give low values 1.15 | locus YNL067W, strain RPL9B, hits give low values 1.02 | locus YNL071W, strain lat1, hits give low values 1 | locus YNL153C, strain GIM3, hits give low values 1.06 | locus YNL183C, strain NPR1, hits give low values 0.967 | locus YNL209W, strain ssb2, hits give low values 0.997 | locus YNL233W, strain BNI4, hits give low values 1.06 | locus YNL248C, strain rpa49, hits give low values 1 | locus YNL250W, strain rad50, hits give low values 1.03 | locus YNL271C, strain bni1, hits give low values 0.968 | locus YNL298W, strain CLA4, hits give low values 0.991 | locus YNL307C, strain MCK1, hits give low values 0.987 | locus YNL322C, strain KRE1 (second series), hits give low values 1.03 | locus YNR049C, strain mso1, hits give low values 0.997 | locus YNR052C, strain pop2, hits give low values 0.975 | locus YOL012C, strain htz1 1.54 | locus YOL147C, strain pex11, hits give low values 0.982 | locus YOR001W, strain rrp6, hits give low values 1.01 | locus YOR061W, strain CKA2, hits give low values 1.01 | locus YOR069W, strain VPS5, hits give low values 1.01 | locus YOR070C, strain gyp1, hits give low values 1 | locus YOR080W, strain dia2, hits give low values 0.999 | locus YOR083W, strain WHI5, hits give low values 1.02 | locus YOR106W, strain vam3, hits give low values 1.01 | locus YOR136W, strain idh2, hits give low values 0.986 | locus YOR144C, strain elg1, hits give low values 0.979 | locus YOR184W, strain ser1, hits give low values 1.01 | locus YOR231W, strain MKK1, hits give low values 1.03 | locus YOR265W, strain rbl2, hits give low values 0.983 | locus YOR270C, strain vph1, hits give low values 0.904 | locus YOR290C, strain snf2, hits give low values 1.02 | locus YOR316C, strain cot1, hits give low values 0.979 | locus YPL051W, strain arl3, hits give low values 0.994 | locus YPL078C, strain atp4, hits give low values 1.03 | locus YPL106C, strain sse1, hits give low values 1.02 | locus YPL240C, strain hsp82, hits give low values 1 | locus YPL241C, strain CIN2, hits give low values 1.02 | locus YPL256C, strain CLN2, hits give low values 1.03 | locus YPR119W, strain clb2, hits give low values 0.978 | locus YPR141C, strain kar3, hits give low values 0.99 | locus YPR163C, strain tif3, hits give low values 0.997 | locus YPR167C, strain met16, hits give low values 1 | strain wtn01, hits give low values 1
